According to PubChem BioAssay (NCATS):
Results filed as inconclusive are left out. Active and inactive are the calls of the source. Calls come from the whole dose curve; as a rule, active = well fitted curve in the direction sought with a large enough effect; inconclusive = small, poorly fitted or top-dose-only effect, or another doubt; inactive = no such curve, though single readings can be large; an effect the other way counts as inactive or inconclusive.

Columns and labels:
[1] = HEK293 18hr Apoptosis Induction qHTS against the NCATS CANVASS Library (AID 1347357)
Procedure, shortened: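 Cells seeded at 500/well in DMEM + 10% FBS. Compounds pinned, 11 concentrations. 18 h, 37 degrees C/5% CO2. Caspase-Glo 3/7 added, 15 min RT dark, luminescence read.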

[2] = HPAF-II 12hr Apoptosis Induction qHTS against the NCATS CANVASS Library (AID 1347358)
Procedure, shortened: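 Caspase-Glo 3/7 luminescence (DEVD substrate) reports caspase activity in HPAF-II cells after 12 h compound treatment at 37 degrees C. Compounds were tested in an 11-point series. Doxorubicin served as control.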

[3] = HEK293 24hr Apoptosis Induction qHTS against the NCATS CANVASS Library (AID 1347359)
Procedure, shortened: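 Caspase-3/7 activation measured as luminescence from the DEVD-based Caspase-Glo reagent, 15 min at room temperature, following 24-hour compound treatment of HEK293 cells.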

[4] = HPAF-II 18hr Apoptosis Induction qHTS against the NCATS CANVASS Library (AID 1347360)
Procedure, shortened: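 Seed HPAF-II cells at 500/well in DMEM + 10% FBS, pin-transfer compounds, incubate 18 hours at 37 degrees C/5% CO2, add Caspase-Glo 3/7 reagent, wait 15 min, read luminescence.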

[5] = HEK293 12hr Apoptosis Induction qHTS against the NCATS CANVASS Library (AID 1347361)
Procedure, shortened: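 Cells are seeded, dosed with an 11-point compound series and incubated 12 hours. Caspase-3/7 activity is detected by luminescent DEVD-substrate reagent after 15 minutes at room temperature.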

[6] = system: NAD(P)H diaphorase (Clostridium kluyveri); test: Diaphorse counterscreen qHTS: Assay Interference Panel against the NCATS CANVASS Library (AID 1347362)
Procedure, shortened: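 Counterscreen for coupling-enzyme interference: resorufin fluorescence from resazurin/NADH turnover, read after 5 min at room temperature. Compounds were tested over an 11-point series after 15 min dark preincubation with diaphorase in PBS-Tween.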

[7] = target: Luciferin 4-monooxygenase (Photinus pyralis) (UniProt P08659); test: Firefly luciferase counterscreen qHTS: Assay Interference Panel against the NCATS CANVASS Library (AID 1347363); note: series mostly up to about 57 µM
Procedure, shortened: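 Luminescence inhibition readout: compounds (11-point qHTS) sat 15 min at room temperature with substrate mix (0.013 mM luciferin and ATP), then firefly luciferase was added and signal read 5 min later.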

[8] = KB-8-5-11 Cancer Cell Toxicity qHTS against the NCATS CANVASS Library (AID 1347364); note: series mostly up to about 46 µM; nearly all actives have a fitted effect of over 75% in size
Procedure, shortened: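 CellTiter-Glo luminescence after 72 h exposure; 500 KB-8-5-11 cells/well, DMEM/10% FBS, 37C, 5% CO2; compounds in 11-pt qHTS. Follow-up confirmation included medium with 1uM tariquidar.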

[9] = KB-3-1 Cancer Cell Toxicity qHTS against the NCATS CANVASS Library (AID 1347366); note: series mostly up to about 46 µM; nearly all actives have a fitted effect of over 75% in size
Procedure, shortened: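 Luminescence from CellTiter-Glo (10 min, room temperature) measured KB-3-1 viability after 72 hr compound exposure at 37C. Cells were seeded at 500/well and tested in an 11-point series.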

[10] = qHTS for ATAD5 Agonist screened against the NCATS CANVASS Library (AID 1347367);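 note: luciferase reporter driven by ATAD5 which rises upon DNA damage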
Procedure, shortened: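 HEK293T-ATAD5 luc reporter; 2000 cells/well; 5hr settle; cpd 11-pt qHTS; 16hr 37C 5% CO2 dark; viability by CellTiter-Fluor (AFC fluorescence); then luciferase luminescence, 30min RT.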

Measured: outcome

Luciferin 4-monooxygenase (Photinus pyralis), sequence (P08659 whole entry, looked up): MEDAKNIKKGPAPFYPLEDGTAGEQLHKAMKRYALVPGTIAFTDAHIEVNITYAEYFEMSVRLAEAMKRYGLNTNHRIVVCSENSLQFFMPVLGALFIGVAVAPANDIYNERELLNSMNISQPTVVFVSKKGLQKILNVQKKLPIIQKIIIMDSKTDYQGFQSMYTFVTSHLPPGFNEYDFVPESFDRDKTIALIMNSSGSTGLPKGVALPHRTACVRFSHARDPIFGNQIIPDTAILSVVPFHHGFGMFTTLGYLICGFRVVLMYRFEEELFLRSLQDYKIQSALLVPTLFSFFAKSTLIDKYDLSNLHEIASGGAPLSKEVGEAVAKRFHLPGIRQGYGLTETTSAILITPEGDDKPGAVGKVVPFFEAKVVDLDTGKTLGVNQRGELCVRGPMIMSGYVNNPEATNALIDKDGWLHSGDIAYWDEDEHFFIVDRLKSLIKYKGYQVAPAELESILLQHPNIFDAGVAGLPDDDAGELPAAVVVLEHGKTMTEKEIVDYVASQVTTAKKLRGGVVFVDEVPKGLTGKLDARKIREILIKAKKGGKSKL

COc1ccc2[nH]cc(CCNC(C)=O)c2c1
inactive: all assays above
